Source: PubChem BioAssay AID1159580 (chemical genetic matrix, 2015)
Out of some 5,500 compounds screened, about 2,000 (36%) were called active. Roughly 18% stayed inconclusive and do not appear here. No stated cut-off is given here; in the data, active means normalized growth mostly below about 0.91 (no sharp cut-off); inconclusive means no clear call, values can overlap the other calls; inactive means mostly above about 0.92. This is one part of the list.

Experiment: chemical genetic growth profiling, strain panel (AID 1159580);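 further: tested at 20 µM; growth read once vehicle control cultures reached saturation at 30 °C; 1 = growth at the plate median or of vehicle wells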
Settings: S. cerevisiae deletion strains, growth OD
[1] = locus YDL101C, strain DUN1, stronger effect = lower value
[2] = locus YHR030C, strain SLT2, stronger effect = lower value
[3] = locus YAL013W, strain DEP1, stronger effect = lower value
[4] = locus YAL040C, strain CLN3, stronger effect = lower value
[5] = locus YCL061C, strain MRC1 (second series), stronger effect = lower value
[6] = locus YDR150W, strain NUM1, stronger effect = lower value
[7] = locus YDR363W, strain ESC2, stronger effect = lower value
[8] = locus YER002W, strain NOP16, stronger effect = lower value
[9] = locus YGR078C, strain PAC10, stronger effect = lower value
[10] = locus YJR075W, strain HOC1, stronger effect = lower value
[11] = locus YMR307W, strain GAS1, stronger effect = lower value
[12] = locus YNL153C, strain GIM3, stronger effect = lower value
[13] = locus YNL175C, strain NOP13, stronger effect = lower value
[14] = locus YNL197C, strain WHI3, stronger effect = lower value
[15] = locus YNL224C, strain SQS1, stronger effect = lower value
[16] = locus YOR083W, strain WHI5 (second series), stronger effect = lower value
[17] = locus YPL055C, strain LGE1, stronger effect = lower value
[18] = locus YPL241C, strain CIN2, stronger effect = lower value
[19] = locus YGR229C, strain SMI1, stronger effect = lower value
[20] = locus YMR263W, strain SAP30, stronger effect = lower value
[21] = locus YNL322C, strain KRE1, stronger effect = lower value

Measured: normalized growth

Cc1cc2nc3c(Cl)c(O)c4ccccc4c3nc2cc1C
inactive: locus YAR019C, strain CDC15, stronger effect = lower value 0.966 | locus YBL105C, strain PKC1, stronger effect = lower value 0.961 | locus YBR135W, strain CKS1, stronger effect = lower value 0.949 | locus YBR136W, strain MEC1, stronger effect = lower value 0.965 | locus YBR160W, strain CDC28, stronger effect = lower value 0.96 | locus YDL017W, strain CDC7, stronger effect = lower value 0.965 | locus YDL028C, strain MPS1, stronger effect = lower value 0.959 | [1] 0.981 | locus YDL108W, strain KIN28, stronger effect = lower value 0.954 | locus YDL132W, strain cdc53, stronger effect = lower value 0.966 | locus YDL214C, strain PRR2, stronger effect = lower value 0.818 | locus YDR052C, strain DBF4, stronger effect = lower value 0.953 | locus YDR054C, strain cdc34, stronger effect = lower value 0.965 | locus YDR226W, strain ADK1, stronger effect = lower value 0.949 | locus YER123W, strain YCK3, stronger effect = lower value 0.766 | locus YER133W, strain GLC7, stronger effect = lower value 0.87 | locus YFL009W, strain cdc4, stronger effect = lower value 0.969 | locus YFL029C, strain CAK1, stronger effect = lower value 0.946 | locus YFR003C, strain YPI1, stronger effect = lower value 0.962 | locus YFR019W, strain FAB1, stronger effect = lower value 0.887 | locus YFR028C, strain CDC14, stronger effect = lower value 0.958 | locus YGR040W, strain KSS1, stronger effect = lower value 0.724 | locus YGR052W, strain FMP48, stronger effect = lower value 0.722 | locus YGR092W, strain DBF2, stronger effect = lower value 0.487 | locus YHR079C, strain IRE1, stronger effect = lower value 0.805 | locus YHR082C, strain KSP1, stronger effect = lower value 0.737 | locus YHR205W, strain SCH9, stronger effect = lower value 0.666 | locus YIL147C, strain SLN1, stronger effect = lower value 0.958 | locus YJL095W, strain BCK1, stronger effect = lower value 0.749 | locus YJL128C, strain PBS2, stronger effect = lower value 0.944 | locus YJL157C, strain FAR1, stronger effect = lower value 0.778 | locus YJR016C, strain ILV3, stronger effect = lower value 0.955 | locus YJR066W, strain TOR1 (second series), stronger effect = lower value 0.64 | locus YJR066W, strain TOR1, stronger effect = lower value 0.559 | locus YKL067W, strain YNK1, stronger effect = lower value 0.786 | locus YKL101W, strain HSL1, stronger effect = lower value 0.829 | locus YKL193C, strain SDS22, stronger effect = lower value 0.972 | locus YKL203C, strain TOR2, stronger effect = lower value 0.766 | locus YLR113W, strain HOG1, stronger effect = lower value 0.877 | locus YLR403W, strain SFP1, stronger effect = lower value 0.663 | locus YML070W, strain DAK1, stronger effect = lower value 0.852 | locus YMR001C, strain CDC5, stronger effect = lower value 0.959 | locus YMR277W, strain FCP1, stronger effect = lower value 0.961 | locus YNL006W, strain LST8, stronger effect = lower value 0.974 | locus YNL161W, strain CBK1, stronger effect = lower value 0.971 | locus YNL183C, strain NPR1, stronger effect = lower value 0.739 | locus YNL207W, strain RIO2, stronger effect = lower value 0.961 | locus YNL222W, strain SSU72, stronger effect = lower value 0.955 | locus YOL078W, strain AVO1, stronger effect = lower value 0.962 | locus YOL136C, strain PFK27, stronger effect = lower value 0.838 | locus YOR119C, strain RIO1, stronger effect = lower value 0.831 | locus YOR231W, strain MKK1, stronger effect = lower value 0.829 | locus YOR329C, strain SCD5, stronger effect = lower value 0.97 | locus YPL153C, strain RAD53, stronger effect = lower value 0.68 | locus YPL209C, strain IPL1, stronger effect = lower value 0.976 | locus YPL256C, strain CLN2, stronger effect = lower value 0.869 | locus YPR025C, strain CCL1, stronger effect = lower value 0.957 | locus YPR106W, strain ISR1, stronger effect = lower value 1.01 | locus YPR111W, strain DBF20, stronger effect = lower value 0.976 | strain NNK1, stronger effect = lower value 0.966 | strain TSCII, stronger effect = lower value 0.963
active: locus YDR477W, strain SNF1, stronger effect = lower value 0.634 | [2] 0.55 | locus YKL048C, strain ELM1, stronger effect = lower value 0.737 | locus YLR133W, strain CKI1, stronger effect = lower value 0.679 | locus YMR205C, strain PFK2 (second series), stronger effect = lower value 0.726 | locus YNL020C, strain ARK1, stronger effect = lower value 0.617 | locus YOR061W, strain CKA2, stronger effect = lower value 0.43 | locus YPL031C, strain PHO85, stronger effect = lower value 0.643 | locus YPL204W, strain HRR25, stronger effect = lower value 0.646

CCCn1cnc2c1c(=O)n(CCCCC(C)=O)c(=O)n2C
inactive: [3] 1.01 | [4] 0.997 | [5] 1.01 | [6] 1.01 | [7] 0.961 | [8] 1.02 | [9] 1.01 | [10] 1.02 | [11] 1.01 | [12] 1.04 | [13] 1.01 | [14] 0.996 | [15] 1.01 | [16] 1.01 | [17] 1.02 | [18] 1.01

COC[C@H]1OC(=O)c2coc3c2[C@@]1(C)C1=C(C3=O)C2CCC(=O)[C@@]2(C)C[C@H]1OC(C)=O (stereo partly drawn)
inactive: [9] 0.994 | [13] 1
active: [4] 0.0731 | [5] 0.141 | [6] 0.136 | [7] 0.206 | [8] 0.0648 | [19] 0.0613 | [20] 0.0519 | [11] 0.0665 | locus YNL128W, strain TEP1, stronger effect = lower value 0.143 | [12] 0.101 | [14] 0.0727 | [15] 0.0711 | [21] 0.33 | [16] 0.359 | [17] 0.119

CN1C(=O)CCC1c1cccnc1 (stereo not drawn)
inactive: [3] 1.02 | [4] 1.02 | [8] 1 | [10] 1.01 | [13] 0.999 | [15] 1.01 | [16] 1.02 | [18] 1.01

O=C1CSC(c2cccnc2)N1c1ccc(Cl)cc1 (stereo not drawn)
active: locus YLR039C, strain RIC1, stronger effect = lower value 0.723 | locus YLR262C, strain YPT6, stronger effect = lower value 0.677
inactive: [3] 1 | locus YBR229C, strain ROT2, stronger effect = lower value 0.997 | [1] 0.978 | [6] 0.997 | locus YEL061C, strain CIN8, stronger effect = lower value 0.977 | [9] 1 | [19] 0.984 | [2] 1.12 | locus YHR087W, strain rtc3, stronger effect = lower value 0.98 | locus YJR043C, strain POL32, stronger effect = lower value 0.983 | [10] 1 | locus YKL190W, strain CNB1, stronger effect = lower value 0.997 | locus YLR058C, strain SHM2 (second series), stronger effect = lower value 1.01 | locus YLR085C, strain ARP6, stronger effect = lower value 1 | locus YML094W, strain GIM5, stronger effect = lower value 0.957 | locus YMR219W, strain ESC1, stronger effect = lower value 0.992 | [20] 1.04 | [11] 1.01 | [12] 1.01 | locus YNL298W, strain CLA4 (second series), stronger effect = lower value 1 | [21] 0.995 | locus YNR030W, strain Alg12, stronger effect = lower value 0.994 | [17] 0.986 | [18] 1.04 | locus YPR135W, strain CTF4, stronger effect = lower value 1.05
